S16 F2sN tox: S16 Schwann cell cytotoxicity. S16 Pmp22-F2sN Schwann cells viability, CellTiter-Glo, 24 h. AID 1508642. 43,000 compounds, 0.48% hits. Potency, µM (top dose mostly 57.5 µM), hits mostly cytotoxic; further: nearly all actives have a fitted effect of over 65% in size
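CellTiter-Glo counter-screen, qHTS, 1536-well. Cells: S16(c9) Pmp22-F2sN, 500-1,000/well in DMEM + 10% FBS. Cpd 23 nL pin transfer, 24 h, 37C/5% CO2. Read: luminescence, CCD imager.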
PMP22 txn: modulates PMP22 transcription in S16 Schwann cells; S16 Pmp22-F2sN Schwann cells (luciferase reporters placed in the Pmp22 gene), FLuc/NLuc coincidence luminescence, 24 h; Potency, µM (titrated, usually from 57.5 µM), most hits filed as inhibitors; 43,000 compounds, 2% hits; active means clear falling dose curves in both reporters; inconclusive means both reporters move, but less clearly or upward; inactive means either reporter flat; the % is the NLuc reporter signal
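qHTS, 1536-well. Cells seeded, compounds added by pin tool, 24 h 37C. Nano-Glo reagent 1 (lysis/FLuc), 10 min RT, read; Stop&Glo, 10 min RT, read NLuc.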
mTORC1 inh: mTORC1 pathway inhibition measured by phospho-rpS6; Tsc2-/- p53-/- MEF, phospho-rpS6 immunofluorescence/PI, 24 h; Potency, µM (highest dose often 38.3 µM), usual class: inhibitors; 44,000 compounds, 0.78% hits; further: nearly all actives have a fitted effect of over 50% in size
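Readout is phospho-S6 Alexa 488 signal normalized to PI per well, reported as % active cells with thresholds set from rapamycin (7.5 nM) and DMSO controls. Cells: Tsc2-/-, p53-/- MEFs, 24 hrs compound at 37 C; PI cell number serves as viability.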
p53null 32C tox: p53 null cell cytotoxicity, permissive temperature; H1299-neo p53 null cells, ATP luminescence, 24 h, 32C; Potency, µM (highest dose often 46.1 µM), usual class: cytotoxic; 55,000 compounds, 0.62% hits; AID 903; further: nearly all actives have a fitted effect of over 55% in size
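H1299-neo (p53 null) cells, 600/well, treated 24 h at 32C with compound up to 46 uM; ATPlite luminescence viability, normalized to DMSO and 100 uM tamoxifen; AC50 by Hill fit.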
p53null 39C tox: p53 null cell cytotoxicity, nonpermissive temperature; H1299 p53-null (neo) cells, 39C, ATPlite viability, 24 h; Potency, µM (series often up to 46.1 µM), most hits filed as cytotoxic; 55,000 compounds, 0.97% hits; AID 904; further: nearly all actives have a fitted effect of over 50% in size
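Cells seeded at 600/well, 37C overnight. Compound added (up to 46 uM), plates shifted to 39C for 24 hr. ATPlite added, luminescence read after 20 min at room temperature.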
Large screens that a line does not name were inactive. Only some compounds are listed: those with a hit (about 3.2% of all), similar ones and a draw of the others. Unless noted, the call rests on the fitted dose curve; in most records, active means well fitted curve in the direction sought with a large enough effect; inconclusive means small, poorly fitted or top-dose-only effect, or another doubt; inactive means no such curve, though single readings can be large; an effect the other way counts as inactive or inconclusive.

CCN(CC)CCNC(=O)c1cc2c(=O)[nH]c3ccc(C)cc3c2s1	PMP22 txn inconclusive
COc1ccc(OC)c(NC(=O)[C@H](Cc2ccccc2)N2Cc3ccccc3C2=O)c1	none
Cc1ccccc1NC(=O)c1c(NC(=O)c2ccccc2)sc2c1CCC2	PMP22 txn inconclusive
O=C(CSc1nnc(NC(=O)NC2CCCCC2)s1)Nc1ccccc1F	p53null 32C tox 10µM, p53null 39C tox inconclusive
O=C(NCCc1ccc(Cl)cc1)C(=O)NCC(c1ccco1)S(=O)(=O)c1ccc(Cl)cc1 (configuration not stated)	S16 F2sN tox inconclusive, PMP22 txn inconclusive, mTORC1 inh 1.2µM
Cc1ccc(NC(=O)NCC2CCN(Cc3cccc(Cl)c3)CC2)cc1Cl	S16 F2sN tox inconclusive, PMP22 txn inconclusive, mTORC1 inh 10.4µM, p53null 39C tox inconclusive
COc1ccc(NC(=O)c2ccco2)cc1NC(=O)COc1ccccc1	none
CCCN(CCC)S(=O)(=O)c1ccc(C(=O)Nc2cccc(-c3nc4ccccc4[nH]3)c2)cc1	S16 F2sN tox inconclusive, PMP22 txn 18.9µM
COc1ccc(-c2nsc(NC(=O)C(C)Oc3ccc(Cl)c(C)c3)n2)cc1 (configuration not stated)	none
COc1cc(Cl)c(C)cc1NC(=O)C1CCN(c2nc3ccccc3n3cccc23)CC1	PMP22 txn inconclusive, mTORC1 inh 14.7µM, p53null 32C tox inconclusive, p53null 39C tox 31.6µM
COc1ccc(-c2nn(C)c3sc(C(=O)Nc4cccc(F)c4)cc23)cc1OC	S16 F2sN tox 14µM, PMP22 txn inconclusive, mTORC1 inh inconclusive
CCN1CCN(c2cc(C)c3cc(NC(=O)/C=C/c4ccc(OCCC(C)C)cc4)ccc3n2)CC1	S16 F2sN tox inconclusive, PMP22 txn inconclusive, mTORC1 inh 4.14µM, p53null 39C tox inconclusive
Cc1ccc(NC(=O)c2c(NC(=O)c3ccccc3)sc3c2CCC3)cc1	none
Cc1nc2cccnc2n1-c1cccc(C(=O)N2CCN(c3ccc(Cl)cc3)CC2)c1	S16 F2sN tox inconclusive, PMP22 txn 15.6µM
Cc1ccc(S(=O)(=O)C(CNC(=O)C(=O)NCCc2ccc(Cl)cc2)c2ccco2)cc1 (configuration not stated)	none
CN(C)c1ccc(C(CNC(=O)c2ccccc2Cl)N2CCc3ccccc32)cc1 (configuration not stated)	PMP22 txn inconclusive
Cc1ccc(-c2nc3ccc(Cl)cn3c2Nc2ccc3c(c2)OCCO3)o1	none
CCCCN(CC)CCNC(=O)c1cc2c(-c3ccc(Cl)cc3)nn(C)c2s1	S16 F2sN tox inconclusive, PMP22 txn inconclusive, mTORC1 inh inconclusive, p53null 32C tox inconclusive, p53null 39C tox 16µM
CC(C)Cn1c(=O)c2ccccc2n2c(-c3ccc(Br)cc3)nnc12	none
CC(C)c1ccc(S(=O)(=O)/N=C2/C=C(Sc3ncn[nH]3)C(=O)c3ccccc32)cc1	p53null 32C tox 6.31µM (no result: S16 F2sN tox, PMP22 txn, mTORC1 inh, p53null 39C tox)
COc1ccc(-c2cc3nc(C)c(CCC(=O)N4CCN(c5ccccc5F)CC4)c(C)n3n2)c(OC)c1	PMP22 txn inconclusive
COc1cccc(-n2c(=O)c3sc4ccccc4c3n(CC(=O)Nc3ccc(F)cc3F)c2=O)c1	PMP22 txn inconclusive, mTORC1 inh inconclusive, p53null 32C tox inconclusive, p53null 39C tox inconclusive
COC(=O)c1ccc2c(=O)n(CCCCCC(=O)N3CCN(c4cc(Cl)ccc4C)CC3)c(=O)[nH]c2c1	S16 F2sN tox inconclusive, PMP22 txn inconclusive, mTORC1 inh inconclusive, p53null 32C tox 20µM
FC(F)(F)c1cccc(Nc2nc3nonc3nc2Nc2ccc(Cl)cc2)c1	S16 F2sN tox 8.9µM, PMP22 txn 5.6µM, mTORC1 inh inconclusive, p53null 32C tox inconclusive, p53null 39C tox 13µM
CCN1CCN(c2cc(C)c3cc(NC(=O)/C=C/c4ccc(C)cc4)ccc3n2)CC1	S16 F2sN tox inconclusive, PMP22 txn inconclusive, mTORC1 inh 18.5µM, p53null 32C tox inconclusive, p53null 39C tox inconclusive
CC(=O)c1ccc(NC(=O)CSc2nnc(NC(=O)NC3CCCCC3)s2)cc1	p53null 32C tox 6.3µM, p53null 39C tox 7.9µM
O=C(Nc1ccc(C(=O)N2CCCCC2)cc1)c1nsc2ccccc12	S16 F2sN tox inconclusive, p53null 32C tox 4µM, p53null 39C tox 4µM
CCN(CC)CCNC(=O)c1ccc2c(c1)sc1nc(-c3ccc(F)cc3)cn12	S16 F2sN tox inconclusive, PMP22 txn inconclusive
O=C(Nc1cccc(-c2nc3ncccc3o2)c1)c1ccc(-c2cccc(Cl)c2Cl)o1	mTORC1 inh inconclusive, p53null 32C tox 13µM, p53null 39C tox 10µM (no result: S16 F2sN tox, PMP22 txn)
COc1cc2nc(Nc3cccc(C)c3)nc(N)c2cc1OC	PMP22 txn inconclusive, mTORC1 inh inconclusive, p53null 32C tox inconclusive, p53null 39C tox inconclusive
Cc1ccccc1CSc1nc2c(sc3ccccc32)c(=O)n1CCCC(=O)NCCCOC(C)C	none
CNC(=O)c1ccc(NC(=O)c2nsc3ccccc23)cc1	p53null 32C tox 6.3µM, p53null 39C tox 5µM
CSc1cccc(NC(=O)Cn2nc(C)c3sc4ccccc4c3c2=O)c1	none
CNc1nnc(-c2ccc(N(C)C)cc2)s1	p53null 32C tox 8.91µM, p53null 39C tox 7.94µM (no result: S16 F2sN tox, PMP22 txn, mTORC1 inh)
Cc1ccc(-c2cn3c(n2)sc2cc(C(=O)NCCCN4CCCCCC4)ccc23)cc1	S16 F2sN tox inconclusive, PMP22 txn inconclusive
O=C(Nc1nnc2n1CCS2)c1cc(C(F)(F)F)cc(C(F)(F)F)c1	S16 F2sN tox inconclusive, PMP22 txn 8.91µM
Cc1c(Cl)cccc1-c1ccc(C(=O)Nc2ccc3oc(-c4cccnc4)nc3c2)o1	mTORC1 inh 13µM
CC(=O)c1ccc(NC(=O)c2nc(-c3ccccc3)n(-c3ccccc3)n2)cc1	PMP22 txn inconclusive, p53null 39C tox inconclusive
COc1ccc(-c2n[nH]c3c2C(c2ccc(O)cc2)N(c2ccc(Br)cc2)C3=O)cc1 (configuration not stated)	S16 F2sN tox inconclusive, PMP22 txn inconclusive, mTORC1 inh 14.7µM
CCCNC(=O)c1ccc(-n2c(-c3ccccc3)cc3c2CCCCC3)cc1	PMP22 txn inconclusive
CCc1c(C)sc2c1CCN(Cc1cccc(F)c1)C2c1ccccc1 (configuration not stated)	S16 F2sN tox 10µM, PMP22 txn inconclusive, p53null 39C tox inconclusive
CSc1c(C#N)c(N)c(C#N)c2c1COC(C)(C)C2	none (no result: S16 F2sN tox, PMP22 txn, mTORC1 inh)
Cc1ccc(NC(=O)CN(CCc2ccccc2)S(=O)(=O)c2ccccc2)c(C)c1	PMP22 txn inconclusive
CCc1ccc2nc(N3CCN(C(=O)c4ccco4)CC3)sc2c1	PMP22 txn inconclusive
Cc1ccc(-c2nc(Cn3c(SCc4ccc(F)cc4)nc4cccnc43)c(C)o2)cc1	PMP22 txn 7.4µM
Cc1oc2ccc(O)c(CN(C)Cc3ccccc3)c2c1C(=O)Nc1ccccc1	PMP22 txn inconclusive, mTORC1 inh inconclusive, p53null 39C tox inconclusive
O=C(Nc1ncc(Cc2cccc(Cl)c2)s1)c1ccc([N+](=O)[O-])cc1	none (no result: S16 F2sN tox, PMP22 txn, mTORC1 inh, p53null 39C tox)
O=C(NCc1cccc(F)c1)c1ccc(NC(=O)c2nsc3ccccc23)cc1	S16 F2sN tox inconclusive, p53null 32C tox inconclusive, p53null 39C tox 10µM

Source: PubChem
